# Reference: PubChem BioAssay AID1345082 (National Center for Advancing Translational Sciences (NCATS), 2018)
# The campaign covered roughly 94,000 compounds. About 4,000 (4.3%) were called active. Not shown: some 29% with an inconclusive outcome. What follows is part of a selection rich in actives, with near analogues and random picks from the rest. Values without a mark were called inactive. Calls come from the whole dose curve; as a rule, active = well fitted inhibition curve with a large enough effect; inconclusive = small, poorly fitted or top-dose-only effect; inactive = no such curve, though single readings can be large or run the other way.
# Test: Cytotoxic Profiling in NIH 3T3 Cell Line of Diverse Libraries Using Quantitative High-Throughput Screening; note: nearly all actives have a fitted effect of over 55% in size
# Conditions: NIH 3T3 viability, CellTiter-Glo ATP luminescence, 48-72 h; series mostly up to 96.7 µM; activity change, negative = cytotoxicity: at the top concentration
# Source text: Cell-based phenotypic screening is a commonly used approach to discover biological pathways, novel drug targets, chemical probes and high-quality hit-to-lead molecules. Many hits identified from high-throughput screening campaign are ruled out through a series of follow-up potency, selectivity/specificity, and cytotoxicity assays. Prioritization of molecules with little or no cytotoxicity for a more in-depth downstream evaluation influence the future direction of projects, so cytotoxicity profiling of the screening libraries at early stage is essential for increasing the likelihood of candidate success. In this study, we analyzed results from a cell-based cytotoxicity screening campaign, comprising nearly 10,000 compounds in NCATS annotated libraries, and over 100,000 compounds in a diversity library, evaluated in four normal cell lines (HEK 293, NIH 3T3, CRL-7250 and HaCat) and a cancer cell line (KB 3-1, a HeLa subline) with overall screening outcomes, hit rates, pan-activity and selectivity. For the annotated library, we also examined the primary targets and mechanistic pathways regularly associated with cell death. To our knowledge, this is the first study to use high-throughput screening to profile large libraries for cytotoxicity assessment in both normal and cancer cell lines. In summary, the results generated here constitutes a valuable resource for the scientific community and provides insight on identifying cytotoxic compounds with particular mechanisms of action, and prioritizing compounds with suitable cytotoxicity profile for further evaluation.
# NIH 3T3 cells were seeded into white 1536-well plates using a Multidrop Combi peristaltic dispenser (ThermoFisher, Waltham, MA) at a density of 400 cells/well in 5 uL of medium respectively. A pintool (Kalypsys) was used to transfer 23 nL of compound solution to the 1536-well assay plates. After 48 or 72 hr incubation at 37 degree Celsius, 5% CO2 and 95% humidity, 2.5 uL of CellTiter-Glo (Promega) was dispensed into each well using a dispenser (Aspect Automation, St. Paul, MN) with solenoid valves (Lee Valves, Westbrook CT). Plates were left at room temperature for 10 min before imaging the ATP-coupled luminescence using a ViewLux microplate imager (PerkinElmer, Waltham, MA).
# % is set by controls: 0 for no effect and ±100 for the full control effect; potency is the fitted concentration of half-maximal effect.
SMILES,"activity change, negative = cytotoxicity",outcome,Potency
CCOC(=O)[C@H]1CN(C(=O)N2CCOCC2)[C@]2(C)C(=O)N(CC(=O)N(C)C)c3ccccc3[C@H]12,-22.1% [at 46.1 µM],,
COc1ccccc1-c1cc([C@H]2CN3CC[C@H]2C[C@@H]3CNC(=O)c2ccco2)n(C)n1,-8.76% [at 174 µM],,
CC[C@H]1CN2CC[C@H]1C[C@@H]2CNC(=O)c1ccc(N(C)C)cc1,2.42% [at 174 µM],,
COc1ccc(-c2cn(C[C@H]3C[C@@H]4CCN3C[C@@H]4C(=O)NCc3ccccc3)nn2)cc1,-24.5% [at 174 µM],,
FC(F)(F)CN1C2CCC1CN(c1cccc(Cl)n1)C2,-0.118%,,
CCCCc1cn(C[C@H]2CC3CCN2C[C@@H]3C(=O)NCc2ccccc2)nn1 (stereo not given in full),-15.6% [at 174 µM],,
C=CCN(C)C[C@H]1CN2CC[C@H]1C[C@@H]2CNC(=O)Nc1cccc(SC)c1,,,100 µM (active)
COCCC(=O)N1CCC2(CC1)c1nccn1-c1ccccc1CN2CC(C)C,,inactive,
COc1ccc(CC(=O)N2Cc3ccccc3CC3(CCCN3C)C2)cc1 (stereo not given),-27.9%,,
CCC(CC)c1cc([C@H]2CN3CC[C@H]2C[C@@H]3CNC(=O)NCc2ccccc2)nc(-c2ccncc2)n1,,,20 µM (active)
C#C[C@H]1CN2CC[C@H]1C[C@@H]2CNC(=O)C1CC1,,inactive [at 230 µM],
Cc1nc(-c2ccc(C(F)(F)F)cc2)cc([C@H]2CN3CC[C@H]2C[C@@H]3CNC(=O)c2ccco2)n1,,,25.1 µM (active)
Cn1cccc1CN1CCC2(COc3ccncc3[S+](=O)([O-])N2)C1 (stereo not given),-1.63%,,
CNC1CCOCC1,-5.51% [at 230 µM],,
O=S(=O)(NC[C@H]1C[C@@H]2CCN1C[C@@H]2CN1CCCCC1)c1ccc(Cl)cc1,-27.6% [at 174 µM],,
O=[N+]([O-])c1ccc(N2CC3CCC(C2)N3CC(F)(F)F)nc1,,inactive,
Cc1ccccc1-c1ccc2n(c1=O)C[C@H]1C[C@@H]2CN(C(=O)CSCC(=O)O)C1,3.5% [at 174 µM],,
Cc1ccc(C(=O)N2CCC3(CC2)c2nccn2-c2ccccc2CN3C)cc1C,-2.76%,,
Cc1ccc([C@@H]2CN(Cc3ncc[nH]3)[C@@H]3C4CCN(CC4)[C@@H]32)cc1,-1.78%,,
CCNC(=O)N1CC2CN(C(C)C)CC(C1)O2,-0.941%,,
CC(=O)NCCNC(=O)[C@H]1CN2CCC1C[C@@H]2Cn1cc(-c2ccc(C(C)(C)C)cc2)nn1 (stereo not given in full),-6.09%,,
O=C(NC[C@H]1C[C@@H]2CCN1C[C@@H]2CN1CCN(c2ncccn2)CC1)c1ccc(C(F)(F)F)cc1,-23.7%,,
CN(Cc1ccccc1)C[C@H]1CN2CC[C@H]1C[C@@H]2CNC(=O)Nc1cccc(C#N)c1,,,100 µM (active)

SMILES,"activity change, negative = cytotoxicity",outcome,Potency
COc1ccc(-c2cc([C@H]3CN4CC[C@H]3C[C@@H]4CNS(=O)(=O)Cc3ccccc3)n(C)n2)cc1OC,-25.7%,,
CCCCc1cn(C[C@H]2C[C@@H]3CCN2C[C@@H]3C(=O)NCCNC(C)=O)nn1,-17.5% [at 174 µM],,
O=S1(=O)NCC2(CCN(Cc3ccc(Cl)s3)C2)Oc2ncccc21 (stereo not given),,inactive,
Cc1noc(C)c1CC(=O)N1[C@H]2CC[C@@H]1c1cnc(-c3ccccc3)nc1C2,-24.3%,,
CC(C)NC(=O)NC[C@H]1C[C@@H]2CCN1C[C@@H]2CN1CCCC1,,inactive [at 174 µM],
CCOC(=O)[C@H]1CN(C(=O)c2cc3ccccc3s2)[C@]2(C)C(=O)Nc3ccccc3[C@H]12,-34.2% [at 46.1 µM],,
CN(CCc1ccccn1)C[C@H]1CN2CC[C@H]1C[C@@H]2CNC(=O)c1ccccc1,-25% [at 174 µM],,
COc1ccccc1-c1cc([C@H]2CN3CC[C@H]2C[C@@H]3CNC(=O)c2ccco2)nc(C)n1,-11.9% [at 174 µM],,
Cc1nc(-c2ccc(N(C)C)cc2)cc([C@H]2CN3CC[C@H]2C[C@@H]3CNC(=O)C2CCC2)n1,,,89.1 µM (active)
O=C(COc1ccccc1)N1C[C@@H]2C[C@H](C1)c1c(-c3ccccc3F)ccc(=O)n1C2,-8.23% [at 174 µM],,
CCC(CC)c1cc([C@H]2CN3CC[C@H]2C[C@@H]3CNS(=O)(=O)Cc2ccccc2)nc(-c2ccncc2)n1,,,22.4 µM (active)
CC(C)N1C[C@@H]2OCC(=O)N(Cc3cccnc3)[C@@H]2C1,-15.6% [at 230 µM],,
CCCS(=O)(=O)NC[C@H]1C[C@@H]2CCN1C[C@@H]2c1cc(C2CCCC2)nn1C,-27.6% [at 174 µM],,
O=C(N1[C@H]2CC[C@@H]1c1cnc(-c3ccccc3)nc1C2)C1(c2ccccc2)CC1,-26.1%,,
Cc1nc(-c2ccc(C(F)(F)F)cc2)cc([C@H]2CN3CC[C@H]2C[C@@H]3CNC(=O)C2CCC2)n1,,,20 µM (active)
COc1ccc(-c2cc([C@H]3CN4CC[C@H]3C[C@@H]4CNC(=O)C3CC3)n(C)n2)cc1OC,-23.3% [at 174 µM],,
Cn1cc(CN2CCN(C(=O)COc3ccc(F)cc3)CC2)ccc1=O,-12.8%,,
Cc1ccc([C@@H]2CN(C(=O)c3ccco3)[C@@H]3C4CCN(CC4)[C@@H]32)cc1,-8.11%,,
CC[C@H]1CN2CC[C@H]1C[C@@H]2CNCc1cccc(C#N)c1,-7.23% [at 230 µM],,
O=C(O)COCC(=O)N1C[C@@H]2C[C@H](C1)c1c(-c3ccc4ccccc4c3)ccc(=O)n1C2,0.104% [at 174 µM],,
CC1=NOC2(CCN(Cc3c[nH]c4ccccc34)CC2)C1,,inactive [at 138 µM],
FC(F)(F)CN1C2CCC1CN(c1ccc(Cl)nn1)C2,1.46%,,
